High-throughput results from PubChem.
BAZ2B block = inhibitors of human BAZ2B bromodomain | Q9UIF8 | AlphaScreen BAZ2B-H3K14Ac peptide displacement | Potency, µM (series often up to 114 µM), usual class: inhibitors | 360,000 compounds, 4.4% hits | AID 504333; note: nearly all actives have a fitted effect of over 60% in size
Target sequence (Q9UIF8 whole entry, looked up): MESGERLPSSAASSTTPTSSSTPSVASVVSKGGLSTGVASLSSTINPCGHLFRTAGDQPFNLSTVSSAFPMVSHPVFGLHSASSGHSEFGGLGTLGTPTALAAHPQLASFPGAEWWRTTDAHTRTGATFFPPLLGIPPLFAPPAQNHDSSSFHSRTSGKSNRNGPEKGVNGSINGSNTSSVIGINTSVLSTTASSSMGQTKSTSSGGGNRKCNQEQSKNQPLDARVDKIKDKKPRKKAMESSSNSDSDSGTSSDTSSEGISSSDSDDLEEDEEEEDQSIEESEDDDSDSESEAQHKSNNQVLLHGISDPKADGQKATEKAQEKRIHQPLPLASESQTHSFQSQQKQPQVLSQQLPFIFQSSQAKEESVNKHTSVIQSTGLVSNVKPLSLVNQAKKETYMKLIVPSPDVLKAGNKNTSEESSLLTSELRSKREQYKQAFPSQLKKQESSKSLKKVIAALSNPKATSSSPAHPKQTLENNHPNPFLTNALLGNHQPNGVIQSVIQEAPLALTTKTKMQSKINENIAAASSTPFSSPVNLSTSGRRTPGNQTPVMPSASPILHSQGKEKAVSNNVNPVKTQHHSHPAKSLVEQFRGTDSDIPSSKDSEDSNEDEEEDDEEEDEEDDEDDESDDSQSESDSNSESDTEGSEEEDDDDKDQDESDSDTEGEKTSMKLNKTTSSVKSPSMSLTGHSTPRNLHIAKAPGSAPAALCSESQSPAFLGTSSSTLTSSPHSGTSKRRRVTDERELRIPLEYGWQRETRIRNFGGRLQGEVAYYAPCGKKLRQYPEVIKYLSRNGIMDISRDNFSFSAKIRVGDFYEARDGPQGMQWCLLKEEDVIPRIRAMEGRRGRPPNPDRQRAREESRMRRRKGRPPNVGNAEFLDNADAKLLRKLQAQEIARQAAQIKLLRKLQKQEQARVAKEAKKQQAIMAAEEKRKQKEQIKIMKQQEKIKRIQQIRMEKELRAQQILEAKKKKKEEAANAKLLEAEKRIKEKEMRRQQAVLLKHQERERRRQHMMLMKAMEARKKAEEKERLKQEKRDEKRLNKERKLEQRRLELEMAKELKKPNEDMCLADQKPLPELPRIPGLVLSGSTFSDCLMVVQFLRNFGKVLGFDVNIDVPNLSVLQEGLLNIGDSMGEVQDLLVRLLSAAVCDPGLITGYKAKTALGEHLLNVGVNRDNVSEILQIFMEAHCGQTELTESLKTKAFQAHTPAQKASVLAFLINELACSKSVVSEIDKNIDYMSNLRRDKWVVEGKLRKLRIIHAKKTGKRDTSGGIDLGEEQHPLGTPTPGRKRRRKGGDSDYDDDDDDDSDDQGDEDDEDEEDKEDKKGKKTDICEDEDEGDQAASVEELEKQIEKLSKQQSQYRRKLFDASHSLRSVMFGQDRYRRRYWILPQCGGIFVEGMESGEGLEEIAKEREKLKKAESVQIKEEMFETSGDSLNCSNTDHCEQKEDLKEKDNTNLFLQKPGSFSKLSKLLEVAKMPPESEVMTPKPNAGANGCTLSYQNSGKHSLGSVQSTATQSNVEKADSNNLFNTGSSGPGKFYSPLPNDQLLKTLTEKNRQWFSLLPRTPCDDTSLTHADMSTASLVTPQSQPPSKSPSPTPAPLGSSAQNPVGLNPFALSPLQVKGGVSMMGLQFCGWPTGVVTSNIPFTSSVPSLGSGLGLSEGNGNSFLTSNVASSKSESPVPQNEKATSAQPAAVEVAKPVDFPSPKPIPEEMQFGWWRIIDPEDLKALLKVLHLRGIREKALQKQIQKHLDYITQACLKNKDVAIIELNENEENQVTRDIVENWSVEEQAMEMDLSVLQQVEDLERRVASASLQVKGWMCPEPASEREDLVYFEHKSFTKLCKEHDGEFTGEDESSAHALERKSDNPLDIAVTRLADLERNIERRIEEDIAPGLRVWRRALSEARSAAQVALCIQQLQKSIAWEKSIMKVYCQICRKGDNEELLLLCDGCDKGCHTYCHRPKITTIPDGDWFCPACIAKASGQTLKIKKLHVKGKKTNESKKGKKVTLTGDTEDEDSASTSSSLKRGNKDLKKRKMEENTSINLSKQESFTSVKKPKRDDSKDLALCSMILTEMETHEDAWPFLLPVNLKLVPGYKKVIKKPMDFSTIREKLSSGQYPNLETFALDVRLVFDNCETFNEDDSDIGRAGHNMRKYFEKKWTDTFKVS
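AlphaScreen luminescence quantifies BAZ2B engagement of H3K14Ac peptide; the protein and biotinylated peptide are both at 50 nM final, buffer PBS pH 7.4 with 0.01% Tween-20, all steps at room temperature.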
GLS inhibitor = inhibitors of human glutaminase (GLS); O94925; GLS enzymatic activity, qHTS titration; Potency, µM (highest dose often 45.5 µM), hits mostly inhibitors; 410,000 compounds, 0.21% hits; AID 624170
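Read-out is an Amplex red fluorescence increase coupled through glutamate oxidase and HRP, measured before and after 30 min room-temperature incubation. hKGA is in 45 mM KH2PO4 (pH 8.2) with 0.02% Tween-20; glutamine added as 1mM solution.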
G9a block = inhibitors of human histone lysine methyltransferase G9a; Potency, µM (series often up to 102 µM), hits mostly inhibitors; G9a H3K9 monomethylation, AlphaScreen, 2 h; AID 504332; Q96KQ7; 350,000 compounds, 8.8% hits; note: nearly all actives have a fitted effect of over 75% in size
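AlphaScreen read-out: biotin-H3K9 peptide (500 nM) methylation by 20 nM enzyme with 20 uM SAM, 2 h at room temperature after 15 min compound preincubation; anti-monomethyl H3K9 antibody plus donor/acceptor beads, 10 min dark.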
JMJD2A Tudor inh = inhibitors of human JMJD2A Tudor domain. O75164. AlphaScreen JMJD2A-Tudor / H3K4me3 peptide binding. Potency, µM (series often up to 114 µM), hits mostly inhibitors. 390,000 compounds, 4.4% hits. AID 504339; note: nearly all actives have a fitted effect of over 50% in size
HP1b binding inh = HP1-beta chromodomain-methylated histone interaction inhibition | P83916 | AlphaScreen HP1-beta / biotin-H3K9me3 peptide binding | AID 540317 | Potency, µM (highest dose often 114 µM), usual class: inhibitors | 390,000 compounds, 0.56% hits; note: nearly all actives have a fitted effect of over 70% in size
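Compound inhibition of the preformed complex between 50 nM HP1-beta and 50 nM biotinylated H3K9me3 peptide was read by AlphaScreen. Buffer was PBS pH 7.4 with 0.01% Tween-20. Incubations ran 30 min at room temperature, with 10 ug/mL donor/acceptor beads.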
Of the large screens only hits and unclear results are named; the others gave an inactive call. An excerpt weighted towards active compounds, which were near 10% of everything screened. Calls come from the whole dose curve; as a rule, active = well fitted curve in the direction sought with a large enough effect; inconclusive = small, poorly fitted or top-dose-only effect, or another doubt; inactive = no such curve, though single readings can be large; an effect the other way counts as inactive or inconclusive.

COC(=O)c1cc(C(=O)OC)cc(-n2c(C)cc(C=O)c2C)c1	none
CCCn1nnnc1NCc1ccccc1OCC	G9a block 35.5µM
Cc1cc2nc3c(=O)[nH]c(=O)[nH]c3nc2c([N+](=O)[O-])c1N	BAZ2B block 50.1µM, G9a block 31.6µM, JMJD2A Tudor inh 44.7µM, HP1b binding inh inconclusive
CCC(C)(C)n1nnnc1C(c1ccc(O)c(OC)c1)N1CCN(c2nc3ccccc3s2)CC1 (stereo not given)	G9a block 2.5µM
CC(=O)c1sc(NC(=O)CCS(=O)(=O)c2ccccc2)nc1C	none
CC1=NN(c2ccccc2)C(=O)/C1=C\c1cc(C)n(-c2cccnc2)c1C	BAZ2B block inconclusive
O=C(Cn1cc([N+](=O)[O-])nc1[N+](=O)[O-])N1CCN(c2ccccc2)CC1	none (no result: G9a block)
COC(=O)c1c(C)[nH]c(/C=N/Nc2ccccc2)c1C	BAZ2B block inconclusive, G9a block 25.1µM, JMJD2A Tudor inh inconclusive
O=C1CC(NCC2CCCO2)C(=O)N1c1ccc(Cl)cc1 (stereo not given)	G9a block 44.7µM
O=C(CSc1nc2ccccc2n1CCc1ccccc1)c1ccc(O)c(O)c1	BAZ2B block 2.5µM, JMJD2A Tudor inh 7.9µM, HP1b binding inh 25µM (no result: G9a block)
Cc1cccc(Cn2c(CN3CCC(C(=O)NCCc4ccccc4)CC3)cc3ccccc32)c1	none
CC(=O)N(c1ccc2oc(=O)sc2c1)S(=O)(=O)c1ccccc1	BAZ2B block inconclusive, G9a block 25µM
OC[C@@H]1CN(Cc2ccco2)C[C@H](n2cnc3c(Nc4ccccc4)ncnc32)O1	none (no result: BAZ2B block, G9a block, JMJD2A Tudor inh, HP1b binding inh)
Cc1ccc(SCCN2CCN(C)CCC2=O)cc1	none
O=C(CCSc1ccc(F)cc1)NNC(=O)c1ccccc1Cl	none
COc1ccc(NC(=O)C(C)Sc2ccccc2)cc1 (stereo not given)	G9a block 45µM
Nc1ccccc1C(=O)C[C@H](N)C(=O)O	JMJD2A Tudor inh 18µM (no result: BAZ2B block)
CC1(C)COC(c2cccc(C3=NC(C)(C)CO3)n2)=N1	JMJD2A Tudor inh 20µM
Cc1cc(C(=O)COC(=O)c2cc(Cl)c(O)c(Cl)c2)c(C)n1C	BAZ2B block 50.1µM, GLS inhibitor inconclusive, JMJD2A Tudor inh 50.1µM, HP1b binding inh inconclusive
C=CCn1c(COc2cccc3ccc(C)nc23)nnc1SCC(=O)O	JMJD2A Tudor inh 28µM
O=C(c1ccncc1)N1CCC[C@@]2(CCN(Cc3cc(C(F)(F)F)cc(C(F)(F)F)c3)C2)C1	none (no result: BAZ2B block, GLS inhibitor, JMJD2A Tudor inh, HP1b binding inh)
CCSc1nc2sc3c(c2c(=O)n1-c1ccccc1)CCN(C)C3	G9a block 79.4µM
CCc1c(C#N)c(=O)[nH]c(=O)n1-c1ccccc1	none (no result: BAZ2B block, G9a block)
FC(F)(F)c1cnc(COc2ccc(Cl)cc2Cl)c(Cl)c1	none (no result: G9a block)
Cc1ccc(SCCCn2cncn2)cc1	BAZ2B block inconclusive, JMJD2A Tudor inh 45µM
CCCCCCC1CC(CCc2nc(=S)[nH][nH]2)C(=O)O1 (stereo not given)	G9a block 1.58µM, JMJD2A Tudor inh 31.6µM
O=C(c1ccncc1)N1CCC2(CCN(Cc3ccncc3)CC2)CC1	none (no result: BAZ2B block, GLS inhibitor, JMJD2A Tudor inh, HP1b binding inh)
CCc1ccc(-n2nc(C)c3c(C)cc(=O)n(CC(=O)NCc4ccc(C)cc4)c32)cc1	none
O=[N+]([O-])c1cnc(Sc2ccncn2)c([N+](=O)[O-])c1	none (no result: BAZ2B block, G9a block, JMJD2A Tudor inh, HP1b binding inh)
S=c1[nH]nc(-c2cccc(Cl)c2)n1CCN1CCCCC1	G9a block inconclusive
Cc1ccccc1NC(=O)CSC(N)=O	G9a block inconclusive
Cc1ccc(NC(=O)c2ccc(OC(F)(F)F)cc2)cc1S(=O)(=O)N(C)C	none
CCC1CCCCN1CCCNC(=O)c1[nH]c2ccccc2c1Sc1ccc(Cl)cc1 (stereo not given)	none
C=CC[C@H](CC(=O)N(CCO)Cc1ccccc1)C(=O)N[C@H](COC(=O)[C@@H](CC=C)CC(=O)OC(C)(C)C)c1ccccc1	none (no result: BAZ2B block, G9a block)
O=C(Nc1cccc(C(F)(F)F)c1)c1cccnc1N1CCN(c2ccccc2)CC1	BAZ2B block 50.1µM, G9a block inconclusive, JMJD2A Tudor inh 79.4µM
COc1ccccc1CCNS(=O)(=O)CCNC(=O)c1ccc2c(c1)OCO2	none
CCc1ccc2c(CN3CCN(Cc4ccccc4)CC3)cc(=O)oc2c1	G9a block 70.8µM
CCCN(CCC)S(=O)(=O)c1ccc(NC(=O)COc2ccccc2)cc1	none
Nn1c(SCc2cn3ccccc3n2)nnc1-c1ccncc1	none
O=C(CCNc1cccc(F)c1)c1cc2ccccc2o1	G9a block 10µM
CCN(CC)c1ccc(/C=N/Nc2nc3ccccc3[nH]2)cc1	BAZ2B block 10µM, G9a block inconclusive, JMJD2A Tudor inh 56µM, HP1b binding inh inconclusive
CCCOc1cccc(-c2cc(-c3n[nH]c(=S)n3CC)c3ccccc3n2)c1	BAZ2B block inconclusive, JMJD2A Tudor inh inconclusive
CSc1ccc(CCNC(=O)c2ccc(-n3c(C)cc4c3CCC(C)C4)cc2)cc1 (stereo not given)	none
COC(=O)CC1C(=O)NCCN1C(=S)Nc1ccccc1 (stereo not given)	none
COc1cc(C=C2C(=O)c3ccccc3C2=O)cc(OC)c1	none (no result: G9a block)
CN1C2CCC1/C(=C\c1ccccc1F)C(=O)/C2=C/c1ccccc1F	G9a block 50µM
COc1ccccc1CNC(=O)COC(=O)c1cccc(S(=O)(=O)N2CCOCC2)c1	G9a block 12.6µM
CC1=C(C(=O)OCC2CCCCC2)C(c2ccc(Cl)cc2)CC(=O)N1 (stereo not given)	none
CC1(OC(=O)CCc2ccccc2)C(=O)C=C2C=C(c3ccc(C#N)cc3)N(C3CCCCC3)C=C2C1=O (stereo not given)	BAZ2B block inconclusive, JMJD2A Tudor inh inconclusive
CCSc1nc2sc3c(c2c(=O)[nH]1)CCc1ccccc1-3	G9a block 50.1µM
COc1ccccc1-n1c(SCC(=O)Nc2ccc(F)cc2)nc2c(c1=O)SCC2	G9a block 50.1µM
Cc1cc(-c2ccccc2)nnc1NCCN1CCOCC1	BAZ2B block inconclusive, JMJD2A Tudor inh 79µM
O=C(OC1CCOC1=O)c1ccc2ncsc2c1 (stereo not given)	G9a block 28.2µM
COc1cccc(N2CC(C(=O)Nc3nnc(SCc4ccccn4)s3)CC2=O)c1 (stereo not given)	BAZ2B block inconclusive, G9a block 7.9µM
